Source: PubChem BioAssay
Compounds with a hit are over-represented: about 6.2% of the library has one in this group of screens.
Lassa entry inh – Lassa virus entry inhibition; Lassa virus pseudotype entry inhibition, cell reporter; Potency, µM (highest dose often 37.9 µM), for inactives: at the top dose activity change, negative = inhibition, most hits filed as inhibitors; actives 1.2% (n = 300,000); calls by dose curve; tested in HEK293 cells; further: potency means the concentration at half of the fitted maximal effect; nearly all actives have a fitted effect of over 50% in size
MARV entry inh – Marburg virus entry inhibition. Marburg virus pseudotyped entry inhibition, cell reporter. Potency, µM (top dose mostly 37.8 µM), for inactives: top-dose activity change, negative = inhibition, hits mostly inhibitors. actives 1.8% (n = 300,000). AID 540276; calls by dose curve; tested in HEK293 cells; further: potency means the concentration at half of the fitted maximal effect
HCMV antiviral – inhibitors of human cytomegalovirus; HFF cells, HCMV-luciferase reporter, 72 h; stronger effect = lower value; activity change, negative = inhibition, % at 57.5 µM; actives 4.5% (n = 410,000); in the data active means activity change below about -60%; inconclusive means no clear call, values can overlap the other calls; inactive means above about -39%
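Human foreskin fibroblasts infected with luciferase-reporter HCMV at MOI 1 PFU/cell, compounds at two doses. Luciferase measured 72 h post infection; normalized to buffer-only basal and Salinomycin (10uM) controls.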
FMDV antiviral – foot and mouth disease virus antiviral activity; FMDV antiviral cell-based qHTS; Potency, µM (titrated, usually from 57.9 µM), for the others: top-dose activity change, negative = inhibition, actives largely listed as inhibitors; actives 1.2% (n = 410,000); calls by dose curve; tested in HEK293T cells; further: read-out not given here; potency means the concentration at half of the fitted maximal effect; nearly all actives have a fitted effect of over 45% in size
Active calls of the source: *; ? = inconclusive; . = no result shown; [ ] = remark or other dose. On the % scale 0 is the no-effect control and ±100 the full control effect.

SMILES | Lassa entry inh | MARV entry inh | HCMV antiviral | FMDV antiviral
O=C(Nc1cccc([N+](=O)[O-])c1)Nc1ccc2c(c1)CCC2 | ? | ? | -103.4* | -27.2%
COc1ccccc1C1CC(=O)Nc2cc(C)c(C)cc21 (stereo unspecified) | ? | ? | -5.4 | -13.4%
Cn1cccc1C(=O)N1CCC2(CCCN(Cc3ccc(C#N)cc3)C2)CC1 | . | . | . | -15.6%
CCOc1cc(/C=N/NC(N)=O)cc(Br)c1OCC(=O)Nc1cccc2ccccc12 | -21.5% | -16.6% | 37.2 | ?
CCOC(=O)C1(Cc2cccc(OC)c2)CCN(Cc2cccc(O)c2)CC1 | -14.8% | ? | -29.8 | ?
Cc1ccc(-n2c(C)cc(C(=O)NS(=O)(=O)c3ccc(C)cc3)c2C)cc1 | 4.0%[46.1 µM] | -4.8%[46.1 µM] | -18.9 | 9.4%
CC(=O)Nc1ccc(Nc2cc3c(cn2)nc(-c2cccc(F)c2)n3C)cc1 | . | . | 21.4 | .
Cc1ccc(C(=O)Nc2ccc3ncccc3c2)cc1 | ? | ? | -63.6* | 14.1µM*
CCc1ccc(/C=C2\SC(=S)N(CCC(=O)NCCCN3CCOCC3)C2=O)cc1 | 4.1%[46.1 µM] | ? | -74.0* | 1.4%
CCOc1ccc(CSC2=NCCN2)cc1[N+](=O)[O-] | ? | 3.98µM* | -25.6 | -24.7%
O=C(Nc1cccc(NC(=O)c2cccs2)c1)c1ccc([N+](=O)[O-])o1 | ? | ? | -92.3* | -21.6%
Cc1cc(C)c2oc(-c3ccc(Cl)c(NC(=O)c4cccs4)c3)nc2c1 | ? | ? | 41.6 | 24.1%
CCc1c(C)sc2c1CCN(C(=O)Nc1ccccc1C(=O)OC)C2c1ccc(F)cc1 (stereo unspecified) | 2.2%[46.1 µM] | . | -1.0 | -29.5%
O=C(/C=C/c1ccco1)Nc1ccc(Cl)c(S(=O)(=O)N2CCOCC2)c1 | . | . | -69.4* | 22.4µM*
O=C(NCc1nnc2n1CCN(Cc1ccc(C(F)(F)F)cc1)CC2)c1ccccn1 | . | . | . | -16.9%
CC(/C=N/c1ccccn1)=N\c1ccccn1 | . | . | -20.1 | .
CCC(=O)C1=C(c2ccccc2)N(C(=O)CC)n2c(nnc2-c2ccccc2)S1 | -10.5%[46.1 µM] | . | -20.4 | -11.1%
Cn1nc(C(=O)Nc2cccc(C(F)(F)F)c2)c2c1-c1ccccc1S(=O)(=O)C2 | 2.0%[46.1 µM] | . | 7.7 | -6.8%
COc1cccc(NC(=O)Nc2nc(-c3ccc(OC)c(OC)c3)cs2)c1 | ? | ? | -99.4* | 25.1µM*
O=C(c1ccc([N+](=O)[O-])s1)N1CCN(c2ccccn2)CC1 | 0.0% | 0.5%[46.1 µM] | -61.1* | -5.5%
CCC(c1nnnn1C1CCCC1)N(Cc1cccs1)Cc1cc2cc(C)ccc2[nH]c1=O (stereo unspecified) | ? | ? | ? | 0.0%
CCOC(=O)c1cc(-c2ccc(C)cc2)n(CCC(=O)Nc2ccc(OC)c(OC)c2)c1C | . | ? | -9.7 | -5.0%
COCCOc1ccc(C(F)(F)F)cc1NC(=O)COC(=O)c1cc([N+](=O)[O-])ccc1N1CCOCC1 | ? | 12.6µM* | ? | -13.4%
COc1ccc(OC)c(Nc2nc(N)nc(CCl)n2)c1 | ? | -27.2%[46.1 µM] | -99.1* | ?
Cc1nn2c(NCCN(C)C)c3c(nc2c1-c1ccccc1)CCCC3 | -15.7%[46.1 µM] | 10µM* | ? | -0.8%
SMILES | Lassa entry inh | MARV entry inh | HCMV antiviral | FMDV antiviral
CCOc1ccc(NC(=O)CN(c2ccc(Cl)cc2C)S(=O)(=O)c2ccccc2)cc1 | ? | ? | -69.4* | -0.7%
CCCc1c(-c2ccccc2Br)ncn1Cc1ccccc1OC | . | . | -72.8* | ?
Cc1ccc(OCc2nnc(SCc3nc4ccccc4[nH]3)n2Cc2ccco2)cc1 | ? | ? | -68.9* | ?
NCCc1ccc(OCc2ccccc2)c(OCc2ccccc2)c1 | ? | ? | -93.5* | -23.3%
Cc1sc2ncnc(N3CCC(C(=O)Nc4ccc(C#N)cc4)CC3)c2c1C | -6.5% | 20.5% | -2.7 | ?
O=C(NCc1nnc2n1CCN(Cc1cccc(Cl)c1)CC2)c1cccc(F)c1 | . | . | . | -1.2%
Cc1ccc(-c2csc(NC(=O)C3CCN(S(=O)(=O)c4cccs4)CC3)n2)cc1 | ? | ? | -78.8* | ?
COc1ccccc1N(CC(=O)NCCSCc1ccccc1)S(=O)(=O)c1ccccc1 | . | . | -73.2* | ?
Cc1ccc2cc(CCNC(=O)c3cccc([N+](=O)[O-])c3)c(=O)[nH]c2c1C | 1.1% | 3.5% | -38.4 | 22.4µM*
Cc1ccc(C)c(N2CCN(C(=O)c3cc4sccc4n3C)CC2)c1 | ? | 18.3µM* | -30.3 | ?
CCC1(OC(=O)CN(C)C)C(=O)OCc2c1cc1n(c2=O)Cc2cc3c(N)cccc3nc2-1 (stereo unspecified) | ? | ? | . | -13.8%
